Measurements published in the OligoGym collection.

Columns and labels:
Experiment in all cases: pooled miR-30 sensor sort-seq; sequence = guide strand
Settings in all cases: shRNA
[1] = molecular target: EPHA8
[2] = molecular target: EPHB3
[3] = molecular target: EPHX1
[4] = molecular target: ETFB
[5] = molecular target: EYA3
[6] = molecular target: ETS1
[7] = molecular target: F2R
[8] = molecular target: FAM162A
[9] = molecular target: FAM178A
[10] = molecular target: FAM22F
[11] = molecular target: FAM73A
[12] = molecular target: FAN1
[13] = molecular target: FANCG
[14] = molecular target: FANCF
Further: reference of the scale not given here.

Sequence: TTGACGGATCACCACCACCTGG
- sensor-assay potency score (higher = more potent) [1]: -1.47

Sequence: TTGAGCTCCACGTAGACCCGCT
- sensor-assay potency score (higher = more potent) [2]: 0.189

Sequence: TCTCGTAGTACTTGATCTCATA
- sensor-assay potency score (higher = more potent) [1]: -1.09

Sequence: TTGTACAGGAGGTCATCCCGGC
- sensor-assay potency score (higher = more potent) [2]: -0.315

Sequence: TAGCTGAGGTCACAGTGGCAGG
- sensor-assay potency score (higher = more potent) [1]: -1.64

Sequence: TTCTCGTAGTACTTGATCTCAT
- sensor-assay potency score (higher = more potent) [1]: -0.461

Sequence: TATGACAGCACCAAGGGCGGGG
- sensor-assay potency score (higher = more potent) [2]: -0.054

Sequence: TCACCAACTGTCGTGAAGGTTG
- sensor-assay potency score (higher = more potent) [2]: -0.896

Sequence: TCATACTCCAGGATGATGCCGT
- sensor-assay potency score (higher = more potent) [1]: 0.44

Sequence: TAGCAGAAGTGAACTTCCGATA
- sensor-assay potency score (higher = more potent) [2]: -0.801

Sequence: TTTGAGGAACTGGCTTTCTTGT
- sensor-assay potency score (higher = more potent) [1]: -1.09

Sequence: ATTGCGGATGAGCTTGTCCAGG
- sensor-assay potency score (higher = more potent) [2]: -1.31

Sequence: ATGACAATTCCGTAGCTCCAGA
- sensor-assay potency score (higher = more potent) [2]: -1.32

Sequence: TACTTGAACCTCACCCACTTTT
- sensor-assay potency score (higher = more potent) [3]: -0.563

Sequence: TTGTCCTTCTCGTAGTACTTGA
- sensor-assay potency score (higher = more potent) [1]: -0.781

Sequence: TTCATCTGGCTGGTCACTGTGG
- sensor-assay potency score (higher = more potent) [2]: -0.423

Sequence: TTGTTCTGGCTTGACTCGCGCA
- sensor-assay potency score (higher = more potent) [2]: -0.743

Sequence: TCTCCGTGTACTCCGAATCAGA
- sensor-assay potency score (higher = more potent) [2]: -1.2

Sequence: TTTCCCGGTCTCCACCTCCATG
- sensor-assay potency score (higher = more potent) [1]: -1.71

Sequence: TTGCTGTTGACAAGGATGTTGC
- sensor-assay potency score (higher = more potent) [2]: -0.897

Sequence: TTGCAGATGACATTGTACAGGA
- sensor-assay potency score (higher = more potent) [2]: -0.122

Sequence: TCTGATAGTGCATCTTCTCCTC
- sensor-assay potency score (higher = more potent) [1]: 0.0792

Sequence: TAGTCCAGGATGACTCCGTTGG
- sensor-assay potency score (higher = more potent) [2]: -0.557

Sequence: TCACATTGGAGATCACACCTCG
- sensor-assay potency score (higher = more potent) [2]: 0.593

Sequence: TTGATCTCAGCATAGACGCGCC
- sensor-assay potency score (higher = more potent) [1]: -0.595

Sequence: TTTCAACTTGTCCCCCTCCAGC
- sensor-assay potency score (higher = more potent) [4]: -1.21

Sequence: TTGGCTTTCATGATGTTGGGCA
- sensor-assay potency score (higher = more potent) [4]: 0.503

Sequence: TTTAATGCAGTTCCTAACCAGG
- sensor-assay potency score (higher = more potent) [5]: -1.16

Sequence: TTAGTCTGACCTGTGACTCCAA
- sensor-assay potency score (higher = more potent) [5]: -0.459

Sequence: TTTACTTGGTGTAGTCTGGGAC
- sensor-assay potency score (higher = more potent) [5]: -0.478

Sequence: TTTTTGTCGTAATAGTAGCGTA
- sensor-assay potency score (higher = more potent) [6]: -0.88

Sequence: TAGAGTGATAGGTAAATAGTTC
- sensor-assay potency score (higher = more potent) [6]: -0.916

Sequence: TAATAGCTGATCTTAAAGGGGA
- sensor-assay potency score (higher = more potent) [7]: -0.239

Sequence: TTGCTCTCCTGATTCCTGCATC
- sensor-assay potency score (higher = more potent) [5]: -0.293

Sequence: TTTGATAGCAAAGTAGTCATTC
- sensor-assay potency score (higher = more potent) [6]: -0.303

Sequence: TATCGTAGCTCTCTATGCTTTC
- sensor-assay potency score (higher = more potent) [6]: -0.783

Sequence: TAGGATATCACATTCTGCTTTG
- sensor-assay potency score (higher = more potent) [7]: -0.448

Sequence: ATCACTGTTAGTCTGACCTGTG
- sensor-assay potency score (higher = more potent) [5]: 0.133

Sequence: TTGACTTATAGTTTGCTCTCCT
- sensor-assay potency score (higher = more potent) [5]: 0.627

Sequence: TAGTCTGACCTGTGACTCCAAA
- sensor-assay potency score (higher = more potent) [5]: -0.964

Sequence: TATAATCATTGGATGAGCGAGG
- sensor-assay potency score (higher = more potent) [5]: -0.793

Sequence: TTTCAGGATGAACACAACGATG
- sensor-assay potency score (higher = more potent) [7]: -1.75

Sequence: TTGAGTCTGCTGTAGTGTCTGG
- sensor-assay potency score (higher = more potent) [5]: -0.331

Sequence: TTTCTGGCCAATCTGTGTCTGA
- sensor-assay potency score (higher = more potent) [7]: -0.414

Sequence: TTTCTTTGCTGCTTGGAGTTAA
- sensor-assay potency score (higher = more potent) [6]: -0.637

Sequence: TTCTAATTCACTGTCTTGGGAA
- sensor-assay potency score (higher = more potent) [5]: -0.169

Sequence: TTGCTAGTCATGTTTTTCCTGG
- sensor-assay potency score (higher = more potent) [5]: -0.514

Sequence: TTAATCTCTGCAGTGCTTCCTT
- sensor-assay potency score (higher = more potent) [5]: 0.585

Sequence: TTACACATACATCACACTCTAT
- sensor-assay potency score (higher = more potent) [7]: -0.0427

Sequence: TTTTCCTGGACTGATCATCAGT
- sensor-assay potency score (higher = more potent) [5]: -0.683

Sequence: TAACACCGTCATCTCGTCCTGT
- sensor-assay potency score (higher = more potent) [7]: -0.174

Sequence: TAGTCCATATAGGAGAACCTTG
- sensor-assay potency score (higher = more potent) [5]: -1.31

Sequence: TACACCACAGCCAGAAACCGGT
- sensor-assay potency score (higher = more potent) [7]: -0.606

Sequence: AAACACTAGAACTTCTACGCAC
- sensor-assay potency score (higher = more potent) [7]: 0.254

Sequence: TAATCCTGGTTTGAGATGCTGG
- sensor-assay potency score (higher = more potent) [5]: -0.375

Sequence: AAGACTGACAGGATTTATCAGT
- sensor-assay potency score (higher = more potent) [6]: -0.516

Sequence: TCTGGTATTGAGTCTGTCCAGG
- sensor-assay potency score (higher = more potent) [5]: -0.468

Sequence: TTTCTTCCATTGTTAAACCTGA
- sensor-assay potency score (higher = more potent) [5]: -0.4

Sequence: TAGTGTCTGGTATTGAGTCTGT
- sensor-assay potency score (higher = more potent) [5]: -0.308

Sequence: TTTGGTAGCACTATAGATGTTC
- sensor-assay potency score (higher = more potent) [5]: 0.549

Sequence: TACACATACATCACACTCTATG
- sensor-assay potency score (higher = more potent) [7]: -1.1

Sequence: TAGTTTGCTCTCCTGATTCCTG
- sensor-assay potency score (higher = more potent) [5]: -0.14

Sequence: TAGATTTCTCTCACTTTCCGGT
- sensor-assay potency score (higher = more potent) [5]: 0.197

Sequence: TTCTGCTCTTAATCTCTGCAGT
- sensor-assay potency score (higher = more potent) [5]: -0.462

Sequence: TTATTGATGGAGACTAATCTGT
- sensor-assay potency score (higher = more potent) [7]: -0.475

Sequence: TTGTGAGGTATAATCATTGGAT
- sensor-assay potency score (higher = more potent) [5]: -0.583

Sequence: TTCCTGAGAAGAAATGACCGGG
- sensor-assay potency score (higher = more potent) [7]: 0.496

Sequence: TTAGAGATGAGGAAACATCTCT
- sensor-assay potency score (higher = more potent) [8]: 0.0745

Sequence: TCACATAACCTAAAACAGCTTC
- sensor-assay potency score (higher = more potent) [8]: -0.389

Sequence: TGAATGAATAGTGACTTCCTTC
- sensor-assay potency score (higher = more potent) [9]: -0.297

Sequence: TAAGAAGCTAGTGACAACTGGA
- sensor-assay potency score (higher = more potent) [9]: 0.82

Sequence: TGACAGGAGACTCTCCAGGGAG
- sensor-assay potency score (higher = more potent) [10]: -0.895

Sequence: TTGACAGGAGACTCTCCAGGGA
- sensor-assay potency score (higher = more potent) [10]: -0.14

Sequence: TAATATCATCTTCATCTGCTTT
- sensor-assay potency score (higher = more potent) [11]: -0.807

Sequence: TGTACTTGAATAGCGCACCTTC
- sensor-assay potency score (higher = more potent) [11]: 0.381

Sequence: TTTTTGAGAACTGTTCTCCAAA
- sensor-assay potency score (higher = more potent) [12]: -0.862

Sequence: TAGGCTCCGCTGGATATCCTGG
- sensor-assay potency score (higher = more potent) [13]: -1.03

Sequence: TAACATGATCGCATTATCTGAG
- sensor-assay potency score (higher = more potent) [12]: 0.286

Sequence: TTATCTTTCAGAGGTGGAGGGG
- sensor-assay potency score (higher = more potent) [14]: -0.733

Sequence: TTTGGGTTCTCTCTATAGCCAT
- sensor-assay potency score (higher = more potent) [14]: -1.05

Sequence: TTCATCAGAGAGTCCTCCTGGA
- sensor-assay potency score (higher = more potent) [14]: 0.554

Sequence: TAAGCAACTGTCATCCTGCAGA
- sensor-assay potency score (higher = more potent) [12]: 0.0838

Sequence: TAGACAGGAGACAGCGCTGGGT
- sensor-assay potency score (higher = more potent) [14]: -0.533

Sequence: TACAACAGTGCTCTCTGTGGAT
- sensor-assay potency score (higher = more potent) [13]: -0.172
